CR mimetic SO = reduction of superoxide in aged yeast, primary screen, HTS. superoxide response (% of plate mean), % at 10 µM. 0.18% of 330,000 active. S. cerevisiae aged cells, superoxide DHE fluorescence; active compounds read low. AID 2690, 2010;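 active means superoxide response under a set limit, about three screen SD below normal, cut at about 65% in these data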;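 further: yeast aged for seven days with compound at 30 °C before DHE staining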
NR3A LBD binder = binders of NR3A ligand-binding domain, primary screen, biophysical, differential scanning fluorimetry, uHTS | 2.5% of 340,000 active | NR3A LBD differential scanning fluorimetry, Tm shift; 0% = protein alone, 100% = glycine-bound protein | Tm shift relative to glycine control, % at 25 µM;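 active means melting temperature shift of at least 10% of the positive control shift, at one fixed dose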
UBC13 inh = UBC13 polyubiquitin chain formation inhibitors, primary screen, biochemical, TR-FRET, uHTS; Ubiquitin-conjugating enzyme E2 N (Homo sapiens), P61088; inhibition, % at 20 µM; 0.47% of 330,000 active; AID 485273, 2010; in the data active means inhibition above about 45%, passing the limit was not always enough
Target sequence (P61088 whole entry, looked up): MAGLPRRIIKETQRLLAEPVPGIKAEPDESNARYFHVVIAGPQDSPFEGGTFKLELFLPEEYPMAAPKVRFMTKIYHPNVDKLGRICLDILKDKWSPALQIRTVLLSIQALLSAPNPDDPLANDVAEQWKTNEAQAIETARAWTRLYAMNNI
NALP1 inh = NALP1 inflammasome inhibitors in reconstituted yeast, colorimetric, S. cerevisiae, triplicate retest; S. cerevisiae NALP1/ASC/caspase-1 growth, X-gal OD620, 72 h; inhibition, % at 10 µM; 0.61% of 280,000 active; AID 2071, 2009; in the data active means inhibition mostly above about 24%, no sharp cut-off; inactive means mostly below about 32%
dFosB act-1 = activators of delta FosB homodimer, primary screen, biochemical, fluorescence polarization, TAMRA-CDK5 oligo, single point; purified delta FosB; percent of positive-control signal above neutral wells; 0.99% of 340,000 active; AID 493131, 2011; activation, % at 25 µM;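 active means mean activation above about 17%, with every replicate also reaching it, limit read from the data, passing the limit was not always enough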
Target sequence (P13346 whole entry, looked up): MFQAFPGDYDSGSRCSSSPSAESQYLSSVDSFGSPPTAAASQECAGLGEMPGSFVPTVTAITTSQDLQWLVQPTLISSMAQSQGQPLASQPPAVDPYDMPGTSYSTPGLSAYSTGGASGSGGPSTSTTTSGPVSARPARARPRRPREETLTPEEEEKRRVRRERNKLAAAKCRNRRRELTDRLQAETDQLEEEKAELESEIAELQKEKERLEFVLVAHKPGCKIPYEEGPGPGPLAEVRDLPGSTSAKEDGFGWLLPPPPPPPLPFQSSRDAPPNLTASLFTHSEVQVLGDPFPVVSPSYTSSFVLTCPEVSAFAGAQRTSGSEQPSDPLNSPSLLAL
dFosB act-2 = activators of mouse delta FosB DNA binding, confirmation, biochemical, fluorescence polarization, TAMRA-CDK5 oligo, cherry-picked samples | activation, % at 24.9 µM | shares compounds with dFosB act-1 | purified delta FosB; normalised: neutral wells 0, positive control 100 | 2,400 tested, under 10 active;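 active means highest replicate activation at or above 34% and every replicate reaching that threshold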;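 further: higher polarization means more probe DNA bound by delta FosB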
Numbers stand for hits. Hits are enriched below; roughly 4.3% of the tested compounds scored in any of these assays.

Results for CCCCn1c(CN2C(=O)c3ccccc3C2=O)nc2ccccc2c1=O ?
CR mimetic SO: inactive; NR3A LBD binder: inactive; UBC13 inh: inactive; NALP1 inh: inactive; dFosB act-1: 30; dFosB act-2: inactive

How did NC(=O)c1nc[nH]c1C(=O)Nc1cccc(NC(=O)c2cccc(C(F)(F)F)c2)c1 do in these assays?
CR mimetic SO: inactive; NR3A LBD binder: inactive; UBC13 inh: inactive; dFosB act-1: 27; dFosB act-2: inactive

What do the screens show for `Cc1ccc(S(=O)(=O)Nc2cccc(-c3ccc(N4CCCCCC4)nn3)c2)cc1C`?
CR mimetic SO: inactive; NR3A LBD binder: inactive; UBC13 inh: inactive; NALP1 inh: inactive; dFosB act-1: inactive

Results for O=C(/C=C/c1cccc(Cl)c1)Nc1ncccn1 ?
CR mimetic SO: inactive; NR3A LBD binder: inactive; UBC13 inh: inactive; NALP1 inh: inactive; dFosB act-1: inactive

What do the screens show for `COc1cc(NC(=O)CSc2nc(C3CC3)nc3ccccc23)cc(OC)c1`?
CR mimetic SO: inactive; NR3A LBD binder: inactive; UBC13 inh: inactive; NALP1 inh: inactive; dFosB act-1: 87.7; dFosB act-2: inactive

What do the screens show for `Cc1ccc(CNC(=O)c2cc3c(=O)n4ccccc4nc3n(Cc3ccco3)c2=N)cc1`?
CR mimetic SO: inactive; NR3A LBD binder: inactive; UBC13 inh: inactive; NALP1 inh: inactive; dFosB act-1: 25; dFosB act-2: inactive

How did O=C(OCC(=O)N1CCc2ccccc21)c1n[nH]c(=O)c2ccccc12 do in these assays?
CR mimetic SO: inactive; NR3A LBD binder: inactive; UBC13 inh: inactive; dFosB act-1: 37.8; dFosB act-2: inactive

Results for O=C(/C=C/c1ccc(O)cc1)c1c(O)cc(O)cc1O ?
CR mimetic SO: inactive; NR3A LBD binder: inactive; UBC13 inh: inactive; NALP1 inh: inactive; dFosB act-1: inactive

How did CCc1ccc(-c2cc(C)no2)cc1S(=O)(=O)Nc1ccc(Cl)cn1 do in these assays?
CR mimetic SO: inactive; NR3A LBD binder: inactive; UBC13 inh: inactive; NALP1 inh: inactive; dFosB act-1: inactive

Results for O=c1c2c(O)cc(O)cc2oc2c(O)ccc(O[C@H]3O[C@@H](CO)[C@H](O)[C@@H](O)[C@@H]3O)c12 ?
CR mimetic SO: inactive; NR3A LBD binder: inactive; UBC13 inh: inactive; dFosB act-1: 17; dFosB act-2: inactive

What do the screens show for `OC(Cc1cccnc1)c1ccccc1` (configuration not stated)?
NR3A LBD binder: inactive; dFosB act-1: inactive

Results for O=C(NCCOc1ccccc1)c1cc([N+](=O)[O-])ccc1N1CCOCC1 ?
CR mimetic SO: inactive; NR3A LBD binder: inactive; UBC13 inh: inactive; dFosB act-1: inactive

Results for COc1ccccc1C(=O)NCC(=O)OCC(=O)N1CC(C)OC(C)C1 (configuration not stated) ?
NR3A LBD binder: inactive; UBC13 inh: inactive; dFosB act-1: inactive

How did CC(C)CCN1C(=O)c2ccc(C(=O)Nc3ccc(Br)cc3C(=O)O)cc2C1=O do in these assays?
CR mimetic SO: inactive; NR3A LBD binder: inactive; UBC13 inh: inactive; NALP1 inh: inactive; dFosB act-1: inactive

What do the screens show for `COc1ccc(-c2nc(Cn3c(SCc4ccc(C)cc4)nc4ccncc43)c(C)o2)cc1OC`?
CR mimetic SO: inactive; NR3A LBD binder: inactive; UBC13 inh: inactive; NALP1 inh: inactive; dFosB act-1: 38.8; dFosB act-2: inactive

What do the screens show for `CCCCN1C(=N)N([C@@H](C)CN2CCC[C@H]2CN2C(N)=NC[C@H]2CC(C)C)C[C@H]1Cc1ccccc1`?
CR mimetic SO: inactive; NR3A LBD binder: inactive; UBC13 inh: inactive; dFosB act-1: inconclusive

How did CCCc1cc(=O)oc2cc(C)cc(OCC(=O)Nc3ccc(CN4CCOCC4)cc3)c12 do in these assays?
CR mimetic SO: inactive; NR3A LBD binder: inactive; UBC13 inh: inactive; NALP1 inh: inactive; dFosB act-1: inactive

How did Cc1nc(-c2ccc(NC(=O)c3ccc(Br)o3)cc2)cs1 do in these assays?
CR mimetic SO: inactive; NR3A LBD binder: 19.6; UBC13 inh: inactive; NALP1 inh: inactive; dFosB act-1: 25.6; dFosB act-2: inactive

How did Cc1cccc(OCC(=O)N/N=C\C=C\c2ccc3c(c2)OCO3)c1C do in these assays?
CR mimetic SO: inactive; NR3A LBD binder: inactive; UBC13 inh: inactive; NALP1 inh: inactive; dFosB act-1: 38; dFosB act-2: inactive

What do the screens show for `O=C(N/N=C/c1cccc(OC2CSC2)c1)c1ccccc1O`?
CR mimetic SO: inactive; NR3A LBD binder: inactive; UBC13 inh: inactive; NALP1 inh: inactive; dFosB act-1: 29; dFosB act-2: inactive

Results for O=C(CSc1nnc(NC(=O)c2ccco2)s1)NC1CCCCC1 ?
CR mimetic SO: inactive; NR3A LBD binder: inactive; UBC13 inh: inactive; NALP1 inh: inactive; dFosB act-1: 22; dFosB act-2: inactive

How did O=C(COc1ncnc2ccc(Br)cc12)NCc1ccco1 do in these assays?
CR mimetic SO: inactive; NR3A LBD binder: inactive; UBC13 inh: inactive; dFosB act-1: 22; dFosB act-2: inactive

What do the screens show for `Cc1cc(OCC(=O)N2CCN(c3cccc(Cl)c3)CC2)c2c(C)c(C)c(=O)oc2c1`?
CR mimetic SO: inactive; NR3A LBD binder: inactive; UBC13 inh: inactive; NALP1 inh: inactive; dFosB act-1: 39; dFosB act-2: inactive

Results for O=C(Nc1ccccc1Cc1ccccc1)C1CC(=O)N(c2ccc3c(c2)OCCO3)C1 (configuration not stated) ?
CR mimetic SO: inactive; NR3A LBD binder: inactive; UBC13 inh: inactive; NALP1 inh: inactive; dFosB act-1: 36; dFosB act-2: inactive

What do the screens show for `O=C(COC(=O)c1cc(=O)[nH]c2ccccc12)Nc1ccc(Cl)cn1`?
CR mimetic SO: inactive; NR3A LBD binder: inactive; UBC13 inh: inactive; dFosB act-1: 19; dFosB act-2: inactive

How did Cn1c(=O)c2c(SCC(=O)Nc3ccccc3F)nc(C3CC3)nc2n(C)c1=O do in these assays?
CR mimetic SO: inactive; NR3A LBD binder: inactive; UBC13 inh: inactive; NALP1 inh: inactive; dFosB act-1: 23.7; dFosB act-2: inactive

Results for NC(=O)c1nsc(C(=O)N(c2ccccc2)C(C(=O)NCc2ccc(F)cc2)c2ccc(O)cc2)c1N (configuration not stated) ?
CR mimetic SO: inactive; NR3A LBD binder: inactive; UBC13 inh: inactive; NALP1 inh: inactive; dFosB act-1: 44.1; dFosB act-2: inactive

Results for CC(=O)Nc1ccc(C(=O)Nc2cccc(-c3cnc4ccccc4n3)c2)cc1 ?
NR3A LBD binder: inactive; NALP1 inh: inactive; dFosB act-1: 24.1; dFosB act-2: inactive

Compound activity (PubChem)
